# Calls of active or inactive are those of the source. Cut-off read from the data, not from the text of the source, unless noted: active = inhibition above about 44%; inactive = the rest.
# Molecular target: Steroidogenic factor 1 (Homo sapiens) (UniProt Q13285)
# Experiment: inverse agonism at SF1 nuclear receptor – cell-based, luminescence, high throughput, counter-screen for LRH-1 inverse agonist project (AID 651614);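 note: cells cotransfected with StAR promoter reporter and SF1 expression vector; 0% = vehicle on cells with receptor and 100% = vehicle on cells lacking receptor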
# Settings: cell-based SF1 luciferase reporter, at 3.6 µM, hits give high values
# Chain of Steroidogenic factor 1 (Homo sapiens) (Q13285 whole entry, looked up): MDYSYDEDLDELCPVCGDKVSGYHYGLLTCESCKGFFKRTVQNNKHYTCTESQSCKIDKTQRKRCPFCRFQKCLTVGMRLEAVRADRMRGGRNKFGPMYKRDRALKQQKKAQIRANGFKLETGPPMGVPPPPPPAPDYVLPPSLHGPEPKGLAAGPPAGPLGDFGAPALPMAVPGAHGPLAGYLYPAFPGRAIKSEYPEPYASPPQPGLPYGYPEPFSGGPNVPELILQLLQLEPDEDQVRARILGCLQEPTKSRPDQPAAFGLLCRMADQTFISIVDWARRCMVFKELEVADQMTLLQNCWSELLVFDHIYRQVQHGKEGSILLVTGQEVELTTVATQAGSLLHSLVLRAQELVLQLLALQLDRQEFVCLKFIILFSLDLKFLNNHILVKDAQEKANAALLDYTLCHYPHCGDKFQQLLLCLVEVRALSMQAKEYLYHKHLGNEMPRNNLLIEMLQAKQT
row,SMILES,inhibition
1,Cc1ccccc1N=C1NC(=O)/C(=C/c2cccnc2)S1,40.2% (inactive)
2,Cc1cccc(NC(=O)COC(=O)c2cccs2)c1C,56.8% (active)
3,COc1ccc(-c2cc(NC=O)c3ncc(-c4ccc(C(C)=O)cc4)n3c2)cn1,59% (active)
4,CCCC(=O)Nc1sc2c(c1C(=O)Nc1ccccn1)CCCC2,53.8% (active)
5,O=C(CSc1ncnc2c1cnn2Cc1ccccc1)Nc1ccc2c(c1)OCCO2,54% (active)
6,NS(=O)(=O)c1ccc(O)c(NC(=O)c2ccc([N+](=O)[O-])o2)c1,61.2% (active)
7,Cc1nc2ccccc2n1/N=C/c1ccc([N+](=O)[O-])s1,71.4% (active)
8,CCOc1ccc(NC(=O)COC(=O)c2cc([N+](=O)[O-])ccc2N2CCOCC2)cc1,50.6% (active)
9,CN1CC(=O)N(CC(=O)Nc2ccc(N3CCOCC3)cc2)C1=O,65.2% (active)
10,COc1ccc(OCCNC(=O)C2(C)CCN2Cc2ccc3ccccc3c2)cc1 (stereo not given),43.2% (active)
11,COc1ccc(-c2nnc(NC(=O)c3ccc([N+](=O)[O-])o3)o2)c(OC)c1,57% (active)
12,Cc1cc(O)c(/C=N/Nc2cccc(Cl)c2)c(=O)o1,24.6% (inactive)
13,CNC(=O)c1cccc(NC(=O)c2cc(-c3ccccc3)nc3c2cnn3C(C)C)c1,49.4% (active)
14,CCOCC(=O)Nc1cccc(C(=O)OCC)c1,28.2% (inactive)
15,O=C(CSc1cc(Cl)ccc1Cl)Nc1ccc(N2CCOCC2)cc1,65.3% (active)
16,CCOc1ccc(CCNC(=O)COC(=O)c2nc3nc(C)cc(C)n3n2)cc1OCC,38.2% (inactive)
17,Cc1ccccc1C(=O)O/N=C/c1c(N2CCOCC2)n(C)c2ccccc12,91.4% (active)
18,NC(=S)N/N=C/c1ccc([N+](=O)[O-])cc1,39.8% (inactive)
19,CC(=O)Nc1ccc(NC(=O)CSc2nnc(-c3cc4ccccc4o3)n2C)cc1,43.9% (active)
20,O=C(CSC1=NCCS1)N1CCN(c2ccc(Cl)cc2)CC1,53.3% (active)

row,SMILES,inhibition
1,COC(=O)c1ccc(NC(=O)CN2CCN(c3ccc(Cl)cc3)CC2)cc1,45.8% (active)
2,CCOC(=O)c1ccc(Nc2nc(-c3cccnc3)nc3ccccc23)cc1,41.1% (inactive)
3,Cc1ccc(OCCC(=O)OCC(=O)Nc2ccc(N3CCOCC3)cc2)cc1,46.6% (active)
4,COc1ccc2sc(-c3ccc(N(C)C)cc3)c(C#CCCO)c2c1,53.7% (active)
5,COc1ccccc1NC(=O)CN1CCN(CC(=O)Nc2ccc3c(c2)OCO3)CC1,50.7% (active)
6,COc1ccc(CCNC(=O)CSc2nn3c(=O)c(C)nnc3s2)cc1OC,47.2% (active)
7,O=C(Nc1ccc(NC(=O)c2ccc([N+](=O)[O-])o2)cc1Cl)c1ccco1,73% (active)
8,O=C(NCc1cccnc1)c1cccn2c(=O)c3sccc3nc12,31.3% (inactive)
9,O=C(COC(=O)c1ccc(Br)o1)Nc1ccc2c(c1)OCCO2,63.1% (active)
10,COc1ccc(C2=NS(=O)(=O)N(C)C(C(=O)N3CCc4ccccc4C3)=C2)cc1OC,46.2% (active)
11,Cc1ccc(NC(=O)COC(=O)C(NS(=O)(=O)c2ccc(Cl)cc2)C(C)O)cc1C (stereo not given),43.2% (active)
12,COc1ccc(NC(=O)/C(Cl)=C(/Cl)S(=O)Cc2ccc(Cl)cc2)cn1 (stereo not given),84.6% (active)
13,Cc1cc(OCC(=O)NCc2cccnc2)c2c(C)c(C)c(=O)oc2c1,50.5% (active)
14,O=C(NC1CCC(CC2CCC(NC(=O)C(Cl)Cl)CC2)CC1)C(Cl)Cl (stereo not given),62% (active)
15,Cc1ccc(NC(=O)[C@H](Cc2c[nH]c3ccccc23)NC(=O)[C@@H]2Cc3ccccc3CN2)c(C)c1,71.4% (active)
16,Cc1cccnc1NC(=O)c1ccc([N+](=O)[O-])o1,57.8% (active)
17,COc1ccc(Nc2nc(NCCN3CCOCC3)nc(Nc3ccc(OC)cc3)n2)cc1,38.6% (inactive)
18,OCC1OC(n2cnc3c(/C=C(\O)c4ccccc4)ncnc32)C(O)C1O (stereo not given),-0.35% (inactive)
19,COc1ccccc1-c1cc(NC(C)=O)c2ncc(-c3ccc(S(C)(=O)=O)cc3)n2c1,48.6% (active)
20,N#Cc1cc([N+](=O)[O-])ccc1NC(=O)COC(=O)C1CCC(=O)N1 (stereo not given),48.9% (active)

# Tested on: not listed separately
# Experiment: compounds suppressing VP16-driven luciferase signal – cell-based, luminescence, high throughput, counter-screen for LRH-1 inverse agonist project (AID 651615; in the data active = inhibition above about 33%)
# Settings: Gal4-VP16 luciferase reporter cells, at 3.6 µM, hits give high values
row,SMILES,inhibition
1,Cc1ccccc1N=C1NC(=O)/C(=C/c2cccnc2)S1,8.55% (inactive)
2,Cc1cccc(NC(=O)COC(=O)c2cccs2)c1C,9.54% (inactive)
3,COc1ccc(-c2cc(NC=O)c3ncc(-c4ccc(C(C)=O)cc4)n3c2)cn1,-15.1% (inactive)
4,CCCC(=O)Nc1sc2c(c1C(=O)Nc1ccccn1)CCCC2,5.28% (inactive)
5,O=C(CSc1ncnc2c1cnn2Cc1ccccc1)Nc1ccc2c(c1)OCCO2,2.68% (inactive)
6,NS(=O)(=O)c1ccc(O)c(NC(=O)c2ccc([N+](=O)[O-])o2)c1,2.28% (inactive)
7,Cc1nc2ccccc2n1/N=C/c1ccc([N+](=O)[O-])s1,29.6% (inactive)
8,CCOc1ccc(NC(=O)COC(=O)c2cc([N+](=O)[O-])ccc2N2CCOCC2)cc1,-1% (inactive)
9,CN1CC(=O)N(CC(=O)Nc2ccc(N3CCOCC3)cc2)C1=O,-10.9% (inactive)
10,COc1ccc(OCCNC(=O)C2(C)CCN2Cc2ccc3ccccc3c2)cc1 (stereo not given),1.36% (inactive)
11,COc1ccc(-c2nnc(NC(=O)c3ccc([N+](=O)[O-])o3)o2)c(OC)c1,10.2% (inactive)
12,Cc1cc(O)c(/C=N/Nc2cccc(Cl)c2)c(=O)o1,56% (active)
13,CNC(=O)c1cccc(NC(=O)c2cc(-c3ccccc3)nc3c2cnn3C(C)C)c1,-19.8% (inactive)
14,CCOCC(=O)Nc1cccc(C(=O)OCC)c1,2.72% (inactive)
15,O=C(CSc1cc(Cl)ccc1Cl)Nc1ccc(N2CCOCC2)cc1,3.31% (inactive)
16,CCOc1ccc(CCNC(=O)COC(=O)c2nc3nc(C)cc(C)n3n2)cc1OCC,-0.98% (inactive)
17,Cc1ccccc1C(=O)O/N=C/c1c(N2CCOCC2)n(C)c2ccccc12,58.8% (active)
18,NC(=S)N/N=C/c1ccc([N+](=O)[O-])cc1,-3.22% (inactive)
19,CC(=O)Nc1ccc(NC(=O)CSc2nnc(-c3cc4ccccc4o3)n2C)cc1,-5.84% (inactive)
20,O=C(CSC1=NCCS1)N1CCN(c2ccc(Cl)cc2)CC1,18.2% (inactive)

row,SMILES,inhibition
1,COC(=O)c1ccc(NC(=O)CN2CCN(c3ccc(Cl)cc3)CC2)cc1,2.51% (inactive)
2,CCOC(=O)c1ccc(Nc2nc(-c3cccnc3)nc3ccccc23)cc1,11.4% (inactive)
3,Cc1ccc(OCCC(=O)OCC(=O)Nc2ccc(N3CCOCC3)cc2)cc1,-7.59% (inactive)
4,COc1ccc2sc(-c3ccc(N(C)C)cc3)c(C#CCCO)c2c1,-4.7% (inactive)
5,COc1ccccc1NC(=O)CN1CCN(CC(=O)Nc2ccc3c(c2)OCO3)CC1,0.21% (inactive)
6,COc1ccc(CCNC(=O)CSc2nn3c(=O)c(C)nnc3s2)cc1OC,-10.1% (inactive)
7,O=C(Nc1ccc(NC(=O)c2ccc([N+](=O)[O-])o2)cc1Cl)c1ccco1,-20.2% (inactive)
8,O=C(NCc1cccnc1)c1cccn2c(=O)c3sccc3nc12,1.7% (inactive)
9,O=C(COC(=O)c1ccc(Br)o1)Nc1ccc2c(c1)OCCO2,1.94% (inactive)
10,COc1ccc(C2=NS(=O)(=O)N(C)C(C(=O)N3CCc4ccccc4C3)=C2)cc1OC,24.2% (inactive)
11,Cc1ccc(NC(=O)COC(=O)C(NS(=O)(=O)c2ccc(Cl)cc2)C(C)O)cc1C (stereo not given),-7.53% (inactive)
12,COc1ccc(NC(=O)/C(Cl)=C(/Cl)S(=O)Cc2ccc(Cl)cc2)cn1 (stereo not given),89.5% (active)
13,Cc1cc(OCC(=O)NCc2cccnc2)c2c(C)c(C)c(=O)oc2c1,-8.94% (inactive)
14,O=C(NC1CCC(CC2CCC(NC(=O)C(Cl)Cl)CC2)CC1)C(Cl)Cl (stereo not given),-2.2% (inactive)
15,Cc1ccc(NC(=O)[C@H](Cc2c[nH]c3ccccc23)NC(=O)[C@@H]2Cc3ccccc3CN2)c(C)c1,77.5% (active)
16,Cc1cccnc1NC(=O)c1ccc([N+](=O)[O-])o1,1.88% (inactive)
17,COc1ccc(Nc2nc(NCCN3CCOCC3)nc(Nc3ccc(OC)cc3)n2)cc1,0.52% (inactive)
18,OCC1OC(n2cnc3c(/C=C(\O)c4ccccc4)ncnc32)C(O)C1O (stereo not given),-27.3% (inactive)
19,COc1ccccc1-c1cc(NC(C)=O)c2ncc(-c3ccc(S(C)(=O)=O)cc3)n2c1,-21.1% (inactive)
20,N#Cc1cc([N+](=O)[O-])ccc1NC(=O)COC(=O)C1CCC(=O)N1 (stereo not given),-3.83% (inactive)
